Test results from the supplement of paper PMC11738630.

System: Salmonella enterica serovar Typhimurium 14028s
Assay: approximate change in surviving CFU after surface colonization relative to water-only control (log10 CFU/mL change); higher = more surviving bacteria (less inhibition of surface colonization)
Details: not stated (Biolog proprietary concentration), surface: plastic 96-well plate, 20-24 h at 25 °C

In the case of `O=C(O)[C@@H]1C[C@@H](O)CN1` [Hydroxy-L-Proline], the “approximate change in surviving CFU (log10)” value (“approximate change … (log10)” below) (Biolog plate: PM2, Biolog well: G8) is reported as 0.622.
For `CC(=O)C(C)=O` [2,3-Butanedione], the “approximate change … (log10)” value (Biolog plate: PM2, Biolog well: H11) was -1.61.
In the case of `NC(=O)NCCC[C@H](N)C(=O)O` [L-Citrulline], the “approximate change … (log10)” value (Biolog plate: PM3, Biolog well: C10) is reported as 0.665.
`CN` [Methylamine] was tested, and the “approximate change … (log10)” value (Biolog plate: PM3, Biolog well: D5) was -1.05.
With `CCCCN` [N-Butylamine] the “approximate change … (log10)” value (Biolog plate: PM3, Biolog well: D7) was -2.12.
With `NC=O` [Formamide] the “approximate change … (log10)” value (Biolog plate: PM3, Biolog well: E5) was -0.708.
`N[C@@H]1C(O)O[C@H](CO)[C@@H](O)[C@@H]1O` (stereo partly drawn) [D-Mannosamine] was tested, and the “approximate change … (log10)” value (Biolog plate: PM3, Biolog well: E10) was -1.09.
`Nc1[nH]cnc2ncnc1-2` [Adenine] was tested, and the “approximate change … (log10)” value (Biolog plate: PM3, Biolog well: F2) was -0.515.
With `Nc1nc2c(ncn2[C@@H]2O[C@H](CO)[C@@H](O)[C@H]2O)c(=O)[nH]1` [Guanosine] the “approximate change … (log10)” value (Biolog plate: PM3, Biolog well: F7) was -0.172.
With `Oc1nc(O)c2nc(O)[nH]c2n1` the “approximate change … (log10)” value (Biolog plate: PM3, Biolog well: G3) was 1.14.
With `CCC(N)C(=O)O` (racemic) [D,L-a-Amino-N-Butyric Acid] the “approximate change … (log10)” value (Biolog plate: PM3, Biolog well: G7) was -0.644.
In the case of `C[C@H](N)C(=O)N[C@@H](CCC(=O)O)C(=O)O`, the “approximate change … (log10)” value (Biolog plate: PM3, Biolog well: H3) is reported as 0.451.
`NCC(=O)N[C@@H](CCC(=O)O)C(=O)O` was tested, and the “approximate change … (log10)” value (Biolog plate: PM3, Biolog well: H10) was 0.472.
For `CSCC[C@H](NC(=O)CN)C(=O)O`, the “approximate change … (log10)” value (Biolog plate: PM3, Biolog well: H11) was -0.558.
`O=C(O)[C@@H](O)[C@@H](O)[C@H](O)[C@@H](O)C(=O)O` [D-Saccharic Acid] was tested, and the “approximate change … (log10)” value (Biolog plate: PM1, Biolog well: A4) was 0.708.
`OC[C@@H](O)[C@@H](O)[C@H](O)[C@@H](O)CO` [D-Sorbitol] was tested, and the “approximate change … (log10)” value (Biolog plate: PM1, Biolog well: B2) was 1.61.
With `C[C@H](O)[C@@H](O)[C@@H](O)[C@H](O)C=O` [L-Fucose] the “approximate change … (log10)” value (Biolog plate: PM1, Biolog well: B4) was 1.33.
`O=P(O)(O)OC[C@H](O)CO` (racemic) [D,L-a-Glycerol-Phosphate] was tested, and the “approximate change … (log10)” value (Biolog plate: PM1, Biolog well: B7) was 1.31.
In the case of `O=C[C@H](O)[C@@H](O)[C@H](O)[C@H](O)COP(=O)(O)O` [D-Glucose-6-Phosphate], the “approximate change … (log10)” value (Biolog plate: PM1, Biolog well: C1) is reported as 1.22.
With `OC[C@H]1O[C@H](O[C@H]2[C@H](O)[C@@H](O)[C@H](O)O[C@@H]2CO)[C@H](O)[C@@H](O)[C@@H]1O` [Maltose] the “approximate change … (log10)” value (Biolog plate: PM1, Biolog well: C10) was 1.57.
In the case of `CCC(=O)C(=O)O` [a-Keto-Butyric Acid], the “approximate change … (log10)” value (Biolog plate: PM1, Biolog well: D7) is reported as 0.172.
In the case of `CC[C@H](O)C(=O)O` [a-Hydroxy Butyric Acid], the “approximate change … (log10)” value (Biolog plate: PM1, Biolog well: E7) is reported as -2.3.
For `OCC1OC(OC2C(CO)OC(O)C(O)C2O)C(O)C(O)C1O` [D-Cellobiose], the “approximate change … (log10)” value (Biolog plate: PM1, Biolog well: F11) was 1.2.
For `COC(=O)CCC(=O)O` [Mono Methyl Succinate], the “approximate change … (log10)” value (Biolog plate: PM1, Biolog well: G9) was -1.74.
With `COC(=O)C(C)=O` [Methyl Pyruvate] the “approximate change … (log10)” value (Biolog plate: PM1, Biolog well: G10) was 0.0644.
With `O=C(O)Cc1cccc(O)c1` [m-Hydroxy Phenyl Acetic Acid] the “approximate change … (log10)” value (Biolog plate: PM1, Biolog well: H3) was -1.31.
With `NCCO` [2-Aminoethanol] the “approximate change … (log10)” value (Biolog plate: PM1, Biolog well: H12) was 0.365.
In the case of `N#C[C@H](O[C@@H]1O[C@H](CO[C@@H]2O[C@H](CO)[C@@H](O)[C@H](O)[C@H]2O)[C@@H](O)[C@H](O)[C@H]1O)c1ccccc1` [Amygdalin], the “approximate change … (log10)” value (Biolog plate: PM2, Biolog well: B4) is reported as 0.966.
In the case of `OC1OC[C@@H](O)[C@@H](O)[C@@H]1O` (stereo partly drawn) [D-Arabinose], the “approximate change … (log10)” value (Biolog plate: PM2, Biolog well: B5) is reported as 0.408.
For `OC[C@@H](O)C(O)[C@H](O)CO` [D-Arabitol], the “approximate change … (log10)” value (Biolog plate: PM2, Biolog well: B6) was 1.37.
`CO[C@@H]1OC[C@@H](O)[C@H](O)[C@H]1O` [b-Methyl-D-Xyloside] was tested, and the “approximate change … (log10)” value (Biolog plate: PM2, Biolog well: C11) was -0.215.
For `C[C@@H](O)CC(=O)O` [b-Hydroxy Butyric Acid], the “approximate change … (log10)” value (Biolog plate: PM2, Biolog well: E8) was -0.215.
In the case of `CCCC(=O)C(=O)O` [a-Keto-Valeric Acid], the “approximate change … (log10)” value (Biolog plate: PM2, Biolog well: E10) is reported as -0.966.
`O=C1O[C@H](CO)[C@@H](O)[C@H]1O` [D-Ribono-1,4-Lactone] was tested, and the “approximate change … (log10)” value (Biolog plate: PM2, Biolog well: F7) was 0.944.
In the case of `NC(=O)CCC(=O)O` [Succinamic Acid], the “approximate change … (log10)” value (Biolog plate: PM2, Biolog well: F10) is reported as 0.73.
In the case of `O=C(O)[C@H](O)[C@@H](O)C(=O)O` [L-Tartaric Acid], the “approximate change … (log10)” value (Biolog plate: PM2, Biolog well: F12) is reported as 0.687.
`NCC(O)c1ccc(O)cc1` (racemic) [D,L-Octopamine] was tested, and the “approximate change … (log10)” value (Biolog plate: PM2, Biolog well: H7) was 0.987.
In the case of `O=NO` [Nitrite], the “approximate change … (log10)” value (Biolog plate: PM3, Biolog well: A3) is reported as 0.966.
With `NC(N)=O` the “approximate change … (log10)” value (Biolog plate: PM3, Biolog well: A5) was 0.429.
In the case of `NC(=O)NC(N)=O` [Biuret], the “approximate change … (log10)” value (Biolog plate: PM3, Biolog well: A6) is reported as -0.258.
In the case of `O=C(O)CC[C@@H](C(=O)O)N1C(=O)c2ccccc2C1=O` [N-Phthaloyl-L-Glutamic Acid], the “approximate change … (log10)” value (Biolog plate: PM3, Biolog well: D2) is reported as -0.343.
For `CCCCCN` [N-Amylamine], the “approximate change … (log10)” value (Biolog plate: PM3, Biolog well: D6) was -0.708.
`Nc1ccn([C@@H]2O[C@H](CO)[C@@H](O)[C@H]2O)c(=O)n1` [Cytidine] was tested, and the “approximate change … (log10)” value (Biolog plate: PM3, Biolog well: F4) was 0.386.
`O=C1NC(=O)C(=O)N1` [Parabanic Acid] was tested, and the “approximate change … (log10)” value (Biolog plate: PM3, Biolog well: G6) was -2.58e-05.
With `C[C@H](N)C(=O)N[C@@H](CCC(N)=O)C(=O)O` the “approximate change … (log10)” value (Biolog plate: PM3, Biolog well: H2) was 0.0644.
In the case of `NCC(=O)N[C@@H](CCC(N)=O)C(=O)O`, the “approximate change … (log10)” value (Biolog plate: PM3, Biolog well: H9) is reported as 0.129.
For `CSCC[C@H](N)C(=O)N[C@@H](C)C(=O)O`, the “approximate change … (log10)” value (Biolog plate: PM3, Biolog well: H12) was 0.0214.
With `N[C@@H](Cc1ccccc1)C(=O)O` [L-Phenylalanine] the “approximate change … (log10)” value (Biolog plate: PM2, Biolog well: H2) was -0.322 and the “approximate change … (log10)” value (Biolog plate: PM3, Biolog well: B8) was -0.215.
For `NC(=O)CC[C@H](N)C(=O)O` [L-Glutamine], the “approximate change … (log10)” value (Biolog plate: PM1, Biolog well: E1) was 0.322 and the “approximate change … (log10)” value (Biolog plate: PM3, Biolog well: B1) was -0.0429.
In the case of `N[C@H](CC(=O)O)C(=O)O` [D-Aspartic Acid], the “approximate change … (log10)” value (Biolog plate: PM1, Biolog well: D2) is reported as 1.01 and the “approximate change … (log10)” value (Biolog plate: PM3, Biolog well: C5) is reported as 0.816.
In the case of `N[C@@H](CCO)C(=O)O` [L-Homoserine], the “approximate change … (log10)” value (Biolog plate: PM2, Biolog well: G7) is reported as 0.923 and the “approximate change … (log10)” value (Biolog plate: PM3, Biolog well: C11) is reported as 0.365.
`NCCCCN` [Putrescine] was tested, and the “approximate change … (log10)” value (Biolog plate: PM2, Biolog well: H8) was 0.322 and the “approximate change … (log10)” value (Biolog plate: PM3, Biolog well: D11) was -0.3.
